# High-throughput results (PubChem BioAssay)
# The entries come from a sample that favours hits as a whole.
# AmpC no deterg: AmpC beta-lactamase inhibition without detergent; AmpC nitrocefin hydrolysis, absorbance 480 nm, 0.0001% Triton; actives 0.52% (n = 330,000); Potency, µM (doses to about 57.1 µM), for the others: top-dose activity change, negative = inhibition, hits mostly inhibitors; P00811;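 note: potency is the fitted concentration of half-maximal effect; plate controls were no compound for no effect and no enzyme for full effect; nearly all actives have a fitted effect of over 20% in size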
# Target sequence (P00811 whole entry, looked up): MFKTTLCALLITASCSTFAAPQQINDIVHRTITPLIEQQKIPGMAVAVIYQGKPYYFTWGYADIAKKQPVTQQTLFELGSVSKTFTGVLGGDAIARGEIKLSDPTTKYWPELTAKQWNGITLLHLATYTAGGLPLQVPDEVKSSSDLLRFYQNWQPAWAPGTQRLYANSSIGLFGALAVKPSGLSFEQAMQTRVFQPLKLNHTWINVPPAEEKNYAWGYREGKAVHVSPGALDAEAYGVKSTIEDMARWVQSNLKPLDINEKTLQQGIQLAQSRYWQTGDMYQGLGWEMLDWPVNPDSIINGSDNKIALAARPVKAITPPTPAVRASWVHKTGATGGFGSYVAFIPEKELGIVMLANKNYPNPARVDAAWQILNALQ
#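 20 mM phosphate pH 7.0 + 0.01% (detergent screen) or 0.0001% Triton X-100; 5.3 nM AmpC reagent; cpd preinc 15 min RT; nitrocefin (800 uM stock) to start; A480 q20 s × 4 min; Activity was normalised to no-enzyme and no-compound control wells.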
# AmpC detergent: inhibitors of E. coli AmpC beta-lactamase with detergent; P00811; AmpC hydrolysis of nitrocefin, absorbance 480 nm, 0.01% Triton; Potency, µM (titrated, usually from 114 µM), for inactives: at the highest dose activity change, negative = inhibition, usual class: inhibitors; actives 0.041% (n = 370,000);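 note: potency is the fitted concentration of half-maximal effect; 0% = no-compound wells and -100% = no-enzyme wells; nearly all actives have a fitted effect of over 25% in size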
#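 20 mM phosphate pH 7.0 + 0.01% (detergent screen) or 0.0001% Triton X-100; 5.3 nM AmpC reagent; cpd preinc 15 min RT; nitrocefin (800 uM stock) to start; A480 q20 s × 4 min; Activity was normalised to no-enzyme and no-compound control wells.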
# AMA1-RON2 inh: inhibitors of Plasmodium falciparum AMA1-RON2 interaction; AlphaScreen AMA1-biotinylated RON2 peptide binding; Potency, µM (highest dose often 58.2 µM), without a hit: at the highest dose activity change, negative = inhibition, most hits filed as inhibitors; actives 0.2% (n = 360,000);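 note: potency is the fitted concentration of half-maximal effect; 0% = vehicle wells and -100% = peptide control; nearly all actives have a fitted effect of over 45% in size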
#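 AMA1 (3D7) with his tag at 25 nM final met compounds first, then biotinylated RON2 peptide at 25 nM; detection used donor plus acceptor beads, 10 µg/mL apiece, read by AlphaScreen after 30 min at room temperature.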
# Shiga inhibitor: Shiga toxin inhibition | inhibition, % at 38.7 µM | actives 9.2% (n = 290,000) | Vero cells, Shiga toxin protein synthesis inhibition reporter; in the data active = inhibition mostly above about 28%, no sharp cut-off; inactive = mostly below about 43%; note: 0% is about no effect
# SARS PLP yeast: SARS-CoV PLP inhibition in yeast; actives 0.19% (n = 330,000); S. cerevisiae expressing SARS-CoV PLpro, growth rescue; Potency, µM (top dose mostly 32.9 µM), for inactives: at the top dose activity, positive = growth rescue, actives largely listed as activators; calls by dose curve; note: potency is the fitted concentration of half-maximal effect; 0% is about no effect; nearly all actives have a fitted effect of over 55% in size
# CHX counter: counter-screen for Shiga toxin inhibitors: cycloheximide protein synthesis inhibition. cell reporter, cycloheximide protein synthesis inhibition counterscreen. max response, %. actives 12% (n = 300,000). AID 2314; in the data active = max response mostly above about 13%, no sharp cut-off; inactive = mostly below about 14%; note: read at 38.3 µM for the half of the compounds with a filed dose; 0% is about no effect
# The depositor's hits bear a star; ? = inconclusive; / = no result shown; [ ] = remark or other dose. Unless noted, calls come from the whole dose curve; as a rule, active = well fitted curve in the direction sought with a large enough effect; inconclusive = small, poorly fitted or top-dose-only effect, or another doubt; inactive = no such curve, though single readings can be large; an effect the other way counts as inactive or inconclusive.
SMILES,AmpC no deterg,AmpC detergent,AMA1-RON2 inh,Shiga inhibitor,SARS PLP yeast,CHX counter
O=C(OCC1OC(n2cnc3c(N(C(=O)c4ccccc4)C(=O)c4ccccc4)ncnc32)C(O)C1F)c1ccccc1 (stereo not drawn),22.7%,?,22.1%,-20.3,-2.5%,-1.4
Cn1nc(-c2ccccc2)c(C(=O)Nc2ccc(Cl)cc2)c1Cl,-25.8%,-0.6%,1.8%,10.6,2.6%,-1.5
O=C(/C=C/c1ccc(Cl)cc1)NCc1ccco1,-22.2%,-10.4%,11.7%,94.1*,-2.5%,24.6*
O=C(/C=C/c1ccc2c(c1)OCO2)NCC1CCCO1 (stereo not drawn),-6.2%,2.8%,-5.4%,63.2*,-6.3%,36.9*
COc1ccccc1/C=C1\NC(=S)N(CC2CCCO2)C1=O (stereo not drawn),-18.1%,11.7%,30.9%,39.7,-21.0%,27.4*
Cn1c2ccccc2c2cc(/C=N/NC(=O)c3ccc(O)cc3O)ccc21,-46.0%,-8.7%,103.4%,72.4*,-2.1%,31.6*
Cc1ccc(-n2ncc3c(NNC(=O)c4ccco4)ncnc32)cc1C,-10.9%,2.0%,138.6%,56.3*,6.3%,24.7*
CC(=O)Nc1ccc(NC(=O)CSc2nc3ccccc3o2)cc1,-15.1%,-3.6%,16.8%,114.6*,13.1%,16.6*
CCOc1ccc2nc(NC(=O)CSc3nnc(-c4ccncc4)n3CC3CCCO3)sc2c1 (stereo not drawn),44.7%,?,-5.1%,84.2,0.8%,26.9
COc1ccc(C(=O)NCc2nc3ccccc3[nH]2)cc1OC,6.8%,?,27.7%,-7.8,3.2%,-2.3
Cc1ccc(S(=O)(=O)NNC(=O)Nc2ccccc2F)c(C)c1,-17.1%,-1.4%,-5.6%,15.8,0.5%,5.1
Cc1ncc(CO)c(/C=N/NC(=O)c2ccc(Br)cc2)c1O,-40.6%,-20.7%,/,-6.4,?,0.7
Cc1ccccc1OCc1nnc(SCc2cc(=O)[nH]c3ccccc23)o1,-9.5%,-8.3%,11.8%,-5.2,7.7%,-4.3
CN(Cc1ccccc1)C(=C(Cl)Cl)C(=C1NCCN1)[N+](=O)[O-],-18.2%,-6.0%,25.0%,15.6,-2.6%,-2.5
O=C(Nc1nccs1)c1ccc(-c2ccc(Cl)cc2)o1,-39.2%,-6.3%,65.4%,94.1*,0.9%,51.0*
CN(C)c1ccc(C=c2c3cc([N+](=O)[O-])ccc3n3c2cc(-c2ccccc2)[n+]3C)cc1,/,/,8.91µM*,/,/,/
O=C(CC(=O)Nc1ccccn1)Nc1ccccn1,0.7%,-10.2%,3.5%,14.7,3.1%,18.0*
Cc1ccc(NC(=O)CC2=NC(=O)C(CC(=O)Nc3ccccc3F)S2)cc1 (stereo not drawn),?,-1.3%,0.2%,90.4*,-0.7%,22.4*
CCCCCCN(C(=O)CCCCCN1C(=O)NC(c2ccc(-c3ccccc3)cc2)C(C(=O)OCc2ccccc2)=C1C)C(C(=O)NCCCC)c1ccccc1 (stereo not drawn),-8.2%,4.0%,/,0.4,0.7%,-1.9
C/C(=N\Nc1cccc2cccnc12)c1ccccc1O,-16.0%,2.4%,1.5%,46.4*,-2.8%,36.1*
Cc1nn(C)c(C)c1S(=O)(=O)N1CCC(C(=O)NC2CCCCCC2)CC1,2.8%,?,-1.1%,-8.8,2.0%,0.5
C/C(=N\Nc1nc(C(=O)O)cs1)c1ccccc1,-25.3%,1.7%,-3.2%,29.2,24.8%,23.2*
Cc1ccc(NC(=O)CSc2nc(N)c3c4c(sc3n2)CSC(C)(C)C4)cc1,-26.7%,?,-5.2%,5.5,3.4%,1.7
Oc1c(N=Nc2ccccc2)sc2ccccc12,-26.1%,-0.7%,?,60.6*,-1.9%,39.8*
Cc1cc(C(=O)CN2C(=O)NC(CC(C)C)C2=O)c(C)n1C1CC1 (stereo not drawn),1.4%,/,6.8%,/,23.0%,/
SMILES,AmpC no deterg,AmpC detergent,AMA1-RON2 inh,Shiga inhibitor,SARS PLP yeast,CHX counter
Cc1ccc[n+](CC(=O)Nc2c(Cl)cc(Cl)cc2Cl)c1,-7.9%,2.1%,-21.2%,75.9*,-0.9%,25.3*
CCC(=O)Nc1ccc(NC(=O)Cc2ccccc2)cn1,9.9%,?,-2.8%,-3.5,6.3%,-4.1
COc1cccc(/C=C/C(=O)OCC(=O)Nc2ccc(Cl)c(S(=O)(=O)N(C)C)c2)c1,-9.0%,7.1%,3.3%,7.1,-1.2%,7.9
CCOC(=O)Cc1nnc(NC(=O)COc2ccc(F)cc2)s1,-21.1%,0.3%,8.9%,20.5,1.4%,-1.3
C(=N\Nc1ncnc2ccccc12)/c1ccccc1,-30.0%,?,25.4%,71.1*,1.7%,24.1*
CC(=O)N1N=C(c2ccccc2)CC1c1cn(C)c2ccccc12 (stereo not drawn),45.2%,-4.3%,-19.1%,115.4*,16.6%,52.0*
CCOC(=O)Cc1csc(Nc2ccc(Cl)cc2)n1,-16.7%,-7.6%,4.9%,11.0*,-46.4%,48.1*
O=C(/C=C/c1ccco1)Nc1ccccc1C(=O)O,-37.2%,-7.3%,20.7%,98.7,-1.3%,36.2
CC(C)(NC(=O)NC(CO)c1ccccc1)c1cccc(C(C)(C)NC(=O)NC(CO)c2ccccc2)c1 (stereo not drawn),26.4%,7.1%,-8.4%,/,-14.2%,/
O=C(Nc1cccn2ncnc12)C(F)(F)F,-16.7%,?,3.4%,-17.0,2.9%,11.7
Cc1ccc(-c2nc(C#N)c(NCC3CCCO3)o2)cc1 (stereo not drawn),9.8%,-4.3%,0.9%,81.9*,-2.1%,24.6*
O=C(Nc1cccc(-c2ccc(N3CCOCC3)nn2)c1)c1ccc(Cl)cc1,31.6µM*,?,26.9%,/,-2.2%,/
CN(C)c1ccc(/C=N/NC(=O)c2ccccn2)cc1,-19.6%,-1.7%,53.9%,15.0,-1.7%,22.8*
O=C(Nc1sc2c(c1C(=O)NCCCO)CCCC2)c1ccccc1,69.3%,?,-6.4%,14.3,0.9%,6.2
CCOc1ccccc1OCCCCN1CCCC1,-3.4%,-2.6%,-5.7%,-12.9,12.0%,-3.3
CCOc1ccc(C2Nc3c(C)cccc3-c3cc(C)nn32)cc1 (stereo not drawn),/,21.3%,/,/,/,/
NC(=O)c1ccsc1NC(=O)COC(=O)CNC(=O)c1ccc(F)cc1,-25.1%,?,0.3%,/,-5.7%,/
C=CCNC(=S)Nc1sc2c(c1C#N)CCCC2,-29.6%,4.2%,3.8%,67.8,-0.1%,23.2*
O=C(Nc1ccc2c(c1)oc1ccccc12)N1CCOCC1,-3.5%,-3.8%,0.0%,83.7*,-14.8%,52.3*
COC(=O)C1CCCN1C(=O)COc1ccc(Br)cc1Cl (stereo not drawn),0.1%,?,-6.8%,17.8,6.2%,0.6
O=C(Cn1cc([N+](=O)[O-])cn1)NCc1ccccc1Cl,/,/,20.1%,/,/,/
CC/C(C)=N/NC(=S)NCc1ccco1,-24.2%,?,69.2%,-4.3,-2.5%,-2.5
